The text below walks through data of PubChem BioAssay.

“And” between values parts separate entries of the source, which are not always exact repeats. Identical values can stand only once. Values without a mark were called inactive.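 Rule for the calls: active = compounds killing one labelled cell type while sparing the other, by normalised counts and ratio limits, not self-fluorescent; inactive = the rest.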

The assay can be described thus: EMT-state selective cytotoxicity in co-culture – imaging, PC-3E GFP, TEM4-18 mCherry, primary screen (AID 1345086).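 Note: normalised mesenchymal count divided by normalised epithelial count so high means epithelial killing; cells exposed to compound for 72 h before imaging.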 The note with it: PC-3E GFP / TEM4-18 mCherry co-culture, imaging cell counts; at 1 µM; actives lie on both sides; counts scaled to control wells, 1 = unselective.
As for `O=C1N[C@@H]2[C@@H](Sc3ccccc3)OC(CO)C(O)[C@@H]2O1` (some centres undefined), the red/green cell ratio (normalised) was 0.97.

In the case of `COc1ccc2cc(C(C)=O)ccc2c1`, the red/green cell ratio (normalised) was 1.13. The result for `COC(=O)c1cn(C2CC2)c2c(OC)c(F)c(F)c(N)c2c1=O` reads 1.1. Then `CCC(/C=C/[C@@H](C)[C@H]1CCC2C3CC=C4C[C@@H](O)CC[C@]4(C)C3CC[C@@]21C)C(C)C` (some centres undefined), with 1.07.

Turning to `CC(=O)OCC1O[C@H](Sc2ccc(C)cc2)[C@@H]2[C@@H](OC(=O)N2C(C)=O)C1OC(C)=O` (some centres undefined), the red/green cell ratio (normalised) was 0.77. The result for `CC(=O)NC1[C@@H](O)C2OC(c3ccccc3)OCC2O[C@H]1Sc1ccccc1` (some centres undefined) reads 1.03. On to `CC/C=C1C=C(/C=C/CO)C(=O)O/1`, for which the red/green cell ratio (normalised) is 1.01.

In the case of `COc1cc(O)c(C(C)=O)c(O)c1`, the red/green cell ratio (normalised) was 0.99. Turning to `C[C@H]1[C@H](C)CC[C@]2(C(=O)O)CC[C@]3(C)C(=CCC4[C@@]5(C)C[C@@H](O)[C@H](O)[C@@](C)(CO)C5CC[C@]43C)[C@H]12` (some centres undefined), the red/green cell ratio (normalised) is 1.16. The result for `CC(CC(=O)N1CCOC1=O)N1C(=S)OC[C@@H]1Cc1ccccc1` (some centres undefined) reads 1.09; that for `Oc1ccc2ccccc2c1Oc1ccc2ccccc2c1`, 0.92. The result for `CC(=O)O[C@H]1CC[C@@]2(C)C(CC[C@]3(C)C2CC=C2C4CC(C)(C)CC[C@]4(C)CC[C@]23C)C1(C)C` (some centres undefined) reads 1.1; that for `C[C@@H]1C[C@H](O)/C=C/[C@H](O)[C@@H](O)CC(=O)O1`, 0.87; that for `OC[C@H]1O[C@@](CO)(O[C@@H]2O[C@H](CO)[C@@H](O)[C@H](O)[C@H]2O)[C@@H](O[C@@H]2O[C@H](CO)[C@@H](O)[C@H](O)[C@H]2O)[C@@H]1O`, 0.9. In the case of `COc1c(F)c(F)cc(C(N)=O)c1F`, the red/green cell ratio (normalised) is 1.04. On to `Cc1ccc(S[C@H]2OC(CO)C(O)[C@H](O)[C@@H]2N)cc1` (some centres undefined), for which the red/green cell ratio (normalised) was 0.98. As to `NC(=O)c1c(Cl)nc(Cl)c2ccccc12`, the red/green cell ratio (normalised) is 1.12. Then `CC(=O)C(C)(C)[C@H]1OC2CC[C@@]3(C)[C@@](O)(CC[C@H]4Cc5c([nH]c6ccccc56)[C@@]43C)C2=CC1=O` (some centres undefined), with 0.87; and `CCCc1ccc(C(=O)O)nc1`, with 0.84; and `CC1(C)CC[C@]2(C(=O)O)CC[C@]3(C)C(=CCC4[C@@]5(C)CC[C@H](O)[C@@](C)(CO)C5CC[C@]43C)C2C1` (some centres undefined), with 0.94.

On to `Cc1ccc(S[C@H]2OC3COC(c4ccccc4)OC3[C@@H]3OC(=O)N[C@H]23)cc1` (some centres undefined), for which the red/green cell ratio (normalised) was 1.55. The result for `COc1c(O)cc2c(c1O)C(=O)O[C@@H](C)[C@@H]2O` reads 1; that for `CC(C)(C)Oc1c(F)c(F)nc(F)c1Cl`, 0.97; that for `O=C1C[C@@H]2[C@H](Br)[C@@H](O)C[C@@H]2O1`, 0.73. The result for `COC(=O)C1O[C@H](OCc2ccccc2)[C@@H](OC(=O)c2ccccc2)[C@@H](OC(=O)c2ccccc2)C1O` (some centres undefined) reads 1.02; that for `COC(=O)CCC(C)[C@H]1CCC2C3C(C[C@H](O)[C@@]21C)[C@@]1(C)CC[C@@H](O)C[C@H]1C[C@H]3O` (some centres undefined), 1.15; that for `C=C[C@@](C)(O)CCC1C(=C)C[C@H](OC(C)=O)C2C(C)(C)CCCC12C` (some centres undefined), 1.05. As to `C[C@@H](O)[C@H]1C(=O)N2C(C(=O)O)=C(SC3CN[C@H](C(=O)N(C)C)C3)[C@H](C)[C@H]12` (some centres undefined), the red/green cell ratio (normalised) is 1.01. As to `O=C(O)c1cn(C2CC2)c2cc(N3CCN(c4ncncn4)CC3)c(F)cc2c1=O`, the red/green cell ratio (normalised) was 1.22. Consider `CC(=O)OC1(C)CC[C@@]23CC1C(C)(C)[C@@H]2CC[C@H]3C` (some centres undefined), for which the red/green cell ratio (normalised) is 0.99. With `CC1CCCC(O)/C=C/C(O)C(=O)c2c(O)cc(O)cc2CC(=O)O1` (centres undefined), the red/green cell ratio (normalised) was 1.11. Then `CC1=C(/C=C/C(C)=C/C=C/C(C)=C/C=C/C=C(C)/C=C/C=C(C)/C=C/C2=C(C)C(=O)C(O)CC2(C)C)C(C)(C)CC(O)C1=O` (centres undefined), with 1.11; and `CC(C)[C@@H]1CC[C@]2(CO2)[C@@H]2C(=O)OCC(C(=O)O)=C[C@H]21`, with 1.02; and `COc1c(F)c(F)cc(C(=O)O)c1F`, with 1.1 and 1.01. The result for `CO[C@@H]1CC(=O)c2cccc3c2C12Oc1ccc(O)c4c1[C@](O3)(O2)C1O[C@@H]1[C@@H]4O` (some centres undefined) reads 0.98; that for `CC(=O)O[C@H]1CC[C@@]2(C)C(=CCC3C2CC[C@@]2(C)C3CC[C@@H]2C(C)CCCC(C)C)C1` (some centres undefined), 1.16; that for `CNC1C(O[C@@H]2OC(CO)C(N)[C@H](O)C2O)OC2CC(N)[C@@H](OC3C(N)C[C@@H](N)C(O)[C@H]3O)OC2C1O` (some centres undefined), 1.2.

Turning to `COc1c(N2CC[C@@H](CN)C2)c(F)cc2c(=O)c(C(=O)O)cn(CCCCN3C(=O)c4ccccc4C3=O)c12`, the red/green cell ratio (normalised) is 1.

On to `C=C1C2=C(C(=O)N1OC)[C@H](O)[C@](C)(O)[C@H](CCCCC)O2`, for which the red/green cell ratio (normalised) was 1.13.
